Ins promoter up: MIN6 insulin promoter up-regulation | MIN6 insulin promoter-GFP reporter, high-content imaging; hits give high values | z-score at 5 µM | hit rate 0.3% among 190,000;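 active means z-score above 3 at 5 µM with at least 500 cells counted in the well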
Cl transport mod: modulates chloride dependent transport by human KCC2 | B-score of Tl+ flux slope (higher = more flux/activation; lower = inhibition) at 10 µM | AID 1456 | Q9H2X9 | hit rate 2.2% among 190,000 | KCC2 cells, thallium flux FluoZin-2 fluorescence;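 active means thallium flux slope and its plate-corrected score both differing from the plate sample mean at a set confidence after two filtering rounds, in either direction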;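 further: slope of fluorescence scaled to starting intensity during 10 to 20 s after thallium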
Target sequence (Q9H2X9 whole entry, looked up): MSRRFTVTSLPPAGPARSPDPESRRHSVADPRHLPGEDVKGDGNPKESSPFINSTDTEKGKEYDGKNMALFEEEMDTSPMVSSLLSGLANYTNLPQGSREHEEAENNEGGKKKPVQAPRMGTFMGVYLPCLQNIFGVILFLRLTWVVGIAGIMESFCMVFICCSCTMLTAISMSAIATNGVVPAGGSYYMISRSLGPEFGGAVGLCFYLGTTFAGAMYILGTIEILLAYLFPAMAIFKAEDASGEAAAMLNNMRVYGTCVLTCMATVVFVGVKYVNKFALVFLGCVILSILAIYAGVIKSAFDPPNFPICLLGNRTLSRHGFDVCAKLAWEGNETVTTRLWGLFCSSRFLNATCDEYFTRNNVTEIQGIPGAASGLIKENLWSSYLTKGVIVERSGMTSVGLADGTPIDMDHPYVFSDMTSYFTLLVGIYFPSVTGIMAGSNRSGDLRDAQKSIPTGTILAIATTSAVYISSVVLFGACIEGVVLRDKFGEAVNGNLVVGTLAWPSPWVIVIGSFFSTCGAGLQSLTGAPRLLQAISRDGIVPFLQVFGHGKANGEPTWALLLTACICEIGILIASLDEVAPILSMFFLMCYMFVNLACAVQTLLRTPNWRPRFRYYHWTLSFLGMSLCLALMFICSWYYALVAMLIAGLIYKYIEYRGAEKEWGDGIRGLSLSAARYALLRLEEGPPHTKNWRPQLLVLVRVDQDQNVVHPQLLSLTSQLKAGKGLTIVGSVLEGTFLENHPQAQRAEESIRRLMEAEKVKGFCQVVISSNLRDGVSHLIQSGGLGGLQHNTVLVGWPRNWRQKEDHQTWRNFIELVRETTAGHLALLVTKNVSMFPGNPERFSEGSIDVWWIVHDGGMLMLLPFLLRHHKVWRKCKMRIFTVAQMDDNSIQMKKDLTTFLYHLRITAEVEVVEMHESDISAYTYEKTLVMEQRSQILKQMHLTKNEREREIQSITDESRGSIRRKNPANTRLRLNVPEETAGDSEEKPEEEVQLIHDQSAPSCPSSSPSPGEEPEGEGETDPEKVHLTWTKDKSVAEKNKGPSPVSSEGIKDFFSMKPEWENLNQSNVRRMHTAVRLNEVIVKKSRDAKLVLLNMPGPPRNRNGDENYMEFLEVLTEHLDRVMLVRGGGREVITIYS
ROMK primary: human ROMK K+ channel modulation, primary screen. Tet-inducible ROMK, thallium flux fluorescence; actives lie on both sides. B-score at 10 µM. AID 1918. P48048. hit rate 2% among 130,000;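 active means signal ratio slope over the read window, or its plate-corrected B-score, at least 3 SD from the plate mean, either direction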;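 further: B-score of the F/F0 ratio slope over 7 to 12 s after thallium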
INS promoter inh: TRM-6 insulin promoter activity inhibition; TRM-6 cells (human fetal islet line), insulin promoter-eGFP reporter, imaging; reporter expression induced with tamoxifen; inhibition, % at 2 µM; hit rate 0.9% among 130,000;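 active means inhibition above the mean plus 3 SD, with well images judged a real hit on visual review, cut at about 60% in these data, passing the limit was not always enough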
L major viab: reduces viability of Leishmania major promastigotes. resazurin fluorescence viability. inhibition, % at 10 µM. hit rate 9% among 200,000. AID 1063; in the data active means inhibition above about 50%;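 further: promastigotes grown with compound for 44 hours at 28 °C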
WT yeast gro inh: growth inhibition of WT yeast, mitochondrial fusion screen | mitochondrial fusion phenotypic screen, WT strain | inhibition, % at 10 µM | hit rate 2.1% among 190,000; in the data active means inhibition above about 58%; tested in S. cerevisiae
An asterisk follows results filed as active. An excerpt weighted towards active compounds, which were near 12% of everything screened.

Results for CCCCC(=O)Oc1cc(C)[nH]c(=O)c1[N+](=O)[O-] ?
Ins promoter up: 1.5; Cl transport mod: 1.1; INS promoter inh: 15; L major viab: 4; WT yeast gro inh: -5

Results for CC(C)N(Cc1ccccc1)C(=O)/C=C/c1ccccc1[N+](=O)[O-] ?
Ins promoter up: 0.13; Cl transport mod: 0.017; ROMK primary: -0.93; INS promoter inh: -14; L major viab: 17; WT yeast gro inh: 1

Results for COc1cc(OC)cc(C(=O)Nc2ccc(S(=O)(=O)Nc3ncccn3)cc2)c1 ?
Ins promoter up: -0.04; Cl transport mod: 0.084; ROMK primary: -0.56; INS promoter inh: -56; L major viab: -4; WT yeast gro inh: -4

What do the screens show for `Cc1cccc(N/N=C(\C#N)S(=O)(=O)C(C)(C)C)c1`?
Ins promoter up: 1.5; Cl transport mod: -0.18; ROMK primary: -0.71; INS promoter inh: 91*; L major viab: -1; WT yeast gro inh: -44

How did Cc1ccccc1NC(=O)N1CCN(c2ncccn2)CC1 do in these assays?
Ins promoter up: 0.23; Cl transport mod: 0.33; ROMK primary: 0.25; L major viab: -4; WT yeast gro inh: 0

Results for O=C(O)C1CCCCC1C(=O)Nc1ccccc1C(=O)N1CCN(c2ccc(F)cc2)CC1 (centres undefined) ?
Ins promoter up: -0.06; Cl transport mod: 1.2; ROMK primary: 0.44; INS promoter inh: -23; L major viab: 50; WT yeast gro inh: -11

How did O=C(Nc1cc(C(F)(F)F)ccc1-n1cncn1)c1ccc(-c2ccccc2)cc1 do in these assays?
Ins promoter up: 0.82; Cl transport mod: -0.85; ROMK primary: -0.52; INS promoter inh: -78; L major viab: 90*; WT yeast gro inh: -1

What do the screens show for `O=[N+]([O-])c1ccc(N2CCN(Cc3ccccc3)CC2)c(S(=O)(=O)N2CCOCC2)c1`?
Ins promoter up: 0.15; Cl transport mod: -3.6; INS promoter inh: 0; L major viab: 93*; WT yeast gro inh: -23

Results for N#Cc1ccccc1Sc1ccccc1C(=O)Nc1ccc(Br)cc1 ?
Ins promoter up: -0.04; Cl transport mod: -0.76; INS promoter inh: -39; L major viab: -4; WT yeast gro inh: 77*

How did COc1ccccc1CN1C[C@@H]2C[C@@H](c3ccc4nsnc4c3)N3CCC[C@@]23C1=O do in these assays?
Ins promoter up: -0.82; Cl transport mod: -1.6; ROMK primary: 0.63; L major viab: 67*; WT yeast gro inh: 9

What do the screens show for `C/C(=N/NC(=O)c1cc2ccccc2cc1O)C1C(=O)c2ccccc2C1=O`?
Ins promoter up: -1.4; Cl transport mod: -2.8*; ROMK primary: 4.8*; INS promoter inh: 56; L major viab: 81*; WT yeast gro inh: 8

Results for CCNC(=S)Nc1ccccc1-c1ccccc1 ?
Ins promoter up: -0.03; Cl transport mod: 0.21; ROMK primary: -0.031; INS promoter inh: -20; L major viab: 8; WT yeast gro inh: -15

What do the screens show for `Cc1nnc(NC(=O)c2c(-c3ccccc3)noc2C)s1`?
Ins promoter up: -0.41; Cl transport mod: 1.3; INS promoter inh: 23; L major viab: -3; WT yeast gro inh: 10

Results for CC1CC(N(C(=O)c2ccco2)c2ccccc2)c2ccccc2N1C(=O)c1ccco1 (centres undefined) ?
Cl transport mod: -3.1; INS promoter inh: -7; L major viab: 62*; WT yeast gro inh: 16

Results for CC1(C)CC(c2nc(-c3ccc([N+](=O)[O-])cc3)cs2)CCO1 (centres undefined) ?
Ins promoter up: -0.54; Cl transport mod: -0.31; ROMK primary: 0.5; INS promoter inh: -21; L major viab: 3; WT yeast gro inh: 25

Results for Clc1cccc(-c2cc3nc4c(c(N5CCN(c6cnccn6)CC5)n3n2)CCCC4)c1 ?
Ins promoter up: -2; Cl transport mod: -0.43; INS promoter inh: 17; L major viab: 62*; WT yeast gro inh: 70*

Results for Cc1cc(N2CCN(C(=O)c3ccco3)CC2)n2ncc(-c3ccccc3)c2n1 ?
Ins promoter up: -1; Cl transport mod: -0.79; ROMK primary: -1.3; L major viab: 16; WT yeast gro inh: 93*

How did CCCCCC(=O)C(=O)c1ccc(O)cc1O do in these assays?
Ins promoter up: 0.78

Source: PubChem (several laboratories)
